High-throughput results: PubChem BioAssay, National Center for Advancing Translational Sciences (NCATS)
FMDV inh: foot and mouth disease virus antiviral activity; FMDV antiviral cell-based qHTS; Potency, µM (series often up to 57.9 µM), for the others: top-dose activity change, negative = inhibition, hits mostly inhibitors; 1.2% of 410,000 active; AID 1159524; calls by dose curve; tested in HEK293T cells; further: read-out not given here; potency means the concentration at half of the fitted maximal effect; nearly all actives have a fitted effect of over 45% in size
AmpC detergent: blocks E. coli AmpC beta-lactamase in detergent assay | P00811 | AmpC hydrolysis of nitrocefin, absorbance 480 nm, 0.01% Triton | Potency, µM (highest dose often 114 µM), for the others: top-dose activity change, negative = inhibition, actives largely listed as inhibitors | 0.041% of 370,000 active;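 further: potency means the concentration at half of the fitted maximal effect; 0% = no-compound wells and -100% = no-enzyme wells; nearly all actives have a fitted effect of over 25% in size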
Target sequence (P00811 whole entry, looked up): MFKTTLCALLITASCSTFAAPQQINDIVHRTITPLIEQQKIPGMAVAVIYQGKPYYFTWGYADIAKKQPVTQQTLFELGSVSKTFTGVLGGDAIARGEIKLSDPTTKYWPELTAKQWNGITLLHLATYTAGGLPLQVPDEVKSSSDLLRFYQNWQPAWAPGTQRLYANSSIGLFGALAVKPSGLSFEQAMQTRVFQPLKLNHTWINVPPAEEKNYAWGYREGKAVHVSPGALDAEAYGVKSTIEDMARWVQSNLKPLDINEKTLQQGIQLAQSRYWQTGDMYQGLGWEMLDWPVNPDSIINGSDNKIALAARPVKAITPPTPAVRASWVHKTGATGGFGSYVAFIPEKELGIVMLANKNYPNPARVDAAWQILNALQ
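20 mM phosphate pH 7.0 + 0.01% (detergent screen) or 0.0001% Triton X-100; 5.3 nM AmpC reagent; cpd preinc 15 min RT; nitrocefin (800 uM stock) to start; A480 q20 s × 4 min; Activity was normalised to no-enzyme and no-compound control wells.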
HCMV inh: blocks human cytomegalovirus replication; HFF cells, HCMV-luciferase reporter, 72 h; hits give low values; activity change, negative = inhibition, % at 57.5 µM; 4.5% of 410,000 active; in the data active means activity change below about -60%; inconclusive means no clear call, values can overlap the other calls; inactive means above about -39%
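After 16 h attachment at 37C, HFF cells received test compound and HCMV-luciferase (1 PFU/cell); reporter luminescence read 72 h later, data normalized against buffer-only and known inhibitor Salinomycin.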
HCV inhibitor: HCV inhibition | Huh7.5.1 HCVcc-Cre infection, luciferase reporter, 44 h | Potency, µM (series often up to 41.8 µM), without a hit: top-dose activity change, negative = inhibition, hits mostly inhibitors | 3.4% of 340,000 active | AID 651820; further: potency means the concentration at half of the fitted maximal effect
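A cell-based infection assay in which seeded cells (1,000 per well) receive test compound after 4 h, are inoculated with HCVcc-Cre at approximately 0.5 moi, and are incubated 44 h before luminescence detection.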
AmpC inh no detg: blocks E. coli AmpC beta-lactamase in detergent-free assay; AID 485341; Potency, µM (top dose mostly 57.1 µM), for inactives: top-dose activity change, negative = inhibition, usual class: inhibitors; AmpC nitrocefin hydrolysis, absorbance 480 nm, 0.0001% Triton; 0.52% of 330,000 active;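 further: potency means the concentration at half of the fitted maximal effect; plate controls were no compound for no effect and no enzyme for full effect; nearly all actives have a fitted effect of over 20% in size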
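20 mM phosphate pH 7.0 + 0.01% (detergent screen) or 0.0001% Triton X-100; 5.3 nM AmpC reagent; cpd preinc 15 min RT; nitrocefin (800 uM stock) to start; A480 q20 s × 4 min; Activity was normalised to no-enzyme and no-compound control wells.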
* hit, by the source's call. In the library only some 7.3% were active in any assay of this set; here they are far more common. Unless noted, the call rests on the fitted dose curve; in most records, active means well fitted curve in the direction sought with a large enough effect; inconclusive means small, poorly fitted or top-dose-only effect, or another doubt; inactive means no such curve, though single readings can be large; an effect the other way counts as inactive or inconclusive. Unless noted, on the % scale 0 is the no-effect control and ±100 the full control effect.

What do the screens show for `O=c1c([N+](=O)[O-])cccn1Cc1ccccc1Cl`?
FMDV inh: -10%; AmpC detergent: -9%; HCMV inh: -25; HCV inhibitor: 1%; AmpC inh no detg: -29%

What do the screens show for `CC(C)C(=O)Nc1cccc(C(=O)Nc2ccc(S(=O)(=O)Nc3nccs3)cc2)c1`?
FMDV inh: 11%; AmpC detergent: inconclusive; HCMV inh: -25; HCV inhibitor: 9%; AmpC inh no detg: -46%

Results for CC(C)CCNC(=O)c1csc2c1CCCCC2 ?
FMDV inh: 40%; AmpC detergent: 2%; HCMV inh: 3; HCV inhibitor: 1%; AmpC inh no detg: -24%

Results for COc1ccccc1C(c1nnnn1Cc1ccco1)N1CCN(c2cccc(C)c2C)CC1 (stereo unspecified) ?
FMDV inh: -3%; AmpC detergent: 1%; HCMV inh: -27; HCV inhibitor: 13µM*; AmpC inh no detg: -11%

What do the screens show for `C[C@]12CCC3C(CC[C@H]4CCCC[C@]34C)C1CC[C@@]2(O)CNCCO` (stereo partly specified)?
FMDV inh: -17%; AmpC detergent: -1%; HCMV inh: -1; HCV inhibitor: 10µM*; AmpC inh no detg: -2%

What do the screens show for `CCC1CCCCN1C(=S)Nc1cccc(S(=O)(=O)N(C)C)c1` (stereo unspecified)?
FMDV inh: 5%; AmpC detergent: 0%; HCMV inh: inconclusive; HCV inhibitor: -22%; AmpC inh no detg: -14%

How did Cc1c(C(=O)Nc2ccc(F)cc2)oc2ccc(S(=O)(=O)N3CCC4(CC3)OCCO4)cc12 do in these assays?
FMDV inh: 22µM*; AmpC detergent: 4%; HCMV inh: -63*; HCV inhibitor: 4.5µM*; AmpC inh no detg: 76%

What do the screens show for `Cc1c(C(=O)NCCN2CCOCC2)oc2ccc(S(=O)(=O)N3CCCCCC3)cc12`?
FMDV inh: -5%; AmpC detergent: -8%; HCMV inh: -100*; HCV inhibitor: -3%; AmpC inh no detg: 178%

Results for O=C(Cc1ccc(Cl)c(Cl)c1)NC1CCCCCC1 ?
FMDV inh: 27%; AmpC detergent: -11%; HCMV inh: 50; HCV inhibitor: -9%; AmpC inh no detg: -34%

How did COc1ccc(OCC(=O)Nc2ccc(N3CCN(Cc4ccccc4F)CC3)cc2)cc1 do in these assays?
FMDV inh: -27%; AmpC detergent: inconclusive; HCMV inh: 38; HCV inhibitor: -10%; AmpC inh no detg: -10%

How did Cc1oc(-c2ccc(C(=O)NCCc3ccc(Cl)cc3)cc2)nc1CSc1ccccc1 do in these assays?
FMDV inh: -14%; AmpC detergent: 24%; HCMV inh: -17

What do the screens show for `CCN(C(=O)c1cc(S(=O)(=O)N2CCCCC2)c[nH]1)c1ccc(OC)cc1`?
FMDV inh: -20%; AmpC detergent: -7%; HCMV inh: -67*; HCV inhibitor: -19%; AmpC inh no detg: -5%

What do the screens show for `Cc1ccc(-c2csc(NC(=O)C3=COCCO3)n2)cc1`?
FMDV inh: -16%; AmpC detergent: inconclusive; HCMV inh: 42; HCV inhibitor: inconclusive; AmpC inh no detg: 1%

What do the screens show for `CS(=O)(=O)N1N=C(c2ccccc2)CC1c1ccc2c(c1)OCO2` (stereo unspecified)?
FMDV inh: 0%; AmpC detergent: inconclusive; HCMV inh: 87; HCV inhibitor: 1%; AmpC inh no detg: -4%

What do the screens show for `CCN(CC)CCNc1ccc(CO)c2sc3ccccc3c(=O)c12`?
FMDV inh: inconclusive; AmpC detergent: -9%; HCMV inh: -96*; HCV inhibitor: inconclusive; AmpC inh no detg: 23%

What do the screens show for `O=C(Nc1ccc(F)c(Cl)c1)c1ccc2c(=O)n3c(nc2c1)CCCCC3`?
FMDV inh: -18%; AmpC detergent: 1%; HCMV inh: -91*; HCV inhibitor: 10µM*; AmpC inh no detg: -23%

How did COc1ccc(Cl)cc1S(=O)(=O)N1CCCc2ccccc21 do in these assays?
FMDV inh: 14%; AmpC detergent: -3%; HCMV inh: -7; HCV inhibitor: -8%; AmpC inh no detg: -25%

How did CN(C1=C(NC(=O)c2ccccc2)C(=O)c2ccccc2C1=O)C1CCS(=O)(=O)C1 (stereo unspecified) do in these assays?
FMDV inh: 10µM*; AmpC detergent: -12%; HCMV inh: -99*; HCV inhibitor: inconclusive; AmpC inh no detg: -40%

Results for COc1ccc(OC)c(-c2nc3ccccc3nc2-c2ccccc2)c1 ?
FMDV inh: inconclusive; AmpC detergent: 4%; HCMV inh: 29; HCV inhibitor: -17%; AmpC inh no detg: 31%

How did C=CCNc1ncnc2ccccc12 do in these assays?
AmpC detergent: -10%; HCMV inh: -6; HCV inhibitor: -13%; AmpC inh no detg: -22%

Results for CCC1CN(CCNC(=O)c2cccnc2OC)Cc2cc(OC)ccc2O1 (stereo unspecified) ?
FMDV inh: 11%

How did COc1cc(OC)c(NC2=CC(=O)C(=O)c3ccccc32)cc1Cl do in these assays?
FMDV inh: inconclusive; AmpC detergent: 1%; HCMV inh: -82*; HCV inhibitor: 5µM*; AmpC inh no detg: -18%

What do the screens show for `Cc1cc(=O)c2cc(C(=O)Nc3ccccc3)ccc2[nH]1`?
FMDV inh: 18%; AmpC detergent: -8%; HCMV inh: -2

How did O=[N+]([O-])c1ccc(N=Nc2ccc(O)c3ccccc23)cc1 do in these assays?
FMDV inh: -25%; HCV inhibitor: 10µM*

What do the screens show for `CCc1c(C)sc2c1CCN(Cc1ccc(C#N)cc1)C2c1ccccc1` (stereo unspecified)?
FMDV inh: -13%; AmpC detergent: 16%; HCMV inh: -24

What do the screens show for `CC(Sc1nc(N)cc(=O)[nH]1)C(=O)Nc1sc2c(c1C#N)CCCC2` (stereo unspecified)?
FMDV inh: inconclusive; AmpC detergent: -7%; HCMV inh: -66*; HCV inhibitor: inconclusive; AmpC inh no detg: -6%

What do the screens show for `COC(=O)CCc1sc(Nc2ccc(OC)cc2)nc1-c1ccc(OC)cc1`?
FMDV inh: 7%; AmpC detergent: -2%; HCMV inh: 18

How did CC(C)c1ccc(CNc2ccc3c(c2)ncn3C)cc1 do in these assays?
FMDV inh: 15%; AmpC detergent: 3%; HCMV inh: 42; HCV inhibitor: inconclusive; AmpC inh no detg: 21%

How did COC(=O)c1nn(-c2ccccc2)c2nnc(Cc3ccc(C)cc3)c(=O)n12 do in these assays?
FMDV inh: -1%; AmpC detergent: 2%; HCMV inh: -108*; HCV inhibitor: -6%; AmpC inh no detg: 1%

What do the screens show for `COc1ccc(S(=O)(=O)NCc2cccnc2)c(Cl)c1Cl`?
FMDV inh: 24%; HCMV inh: 12

Results for CCN(C(=O)c1cnc(N2CCOCC2)c2ccccc12)c1cc(C)ccc1C ?
FMDV inh: -23%; AmpC detergent: 3%; HCMV inh: 0
